# Where “and” joins values, the source holds several entries; their conditions need not be identical. Identical values can stand only once. Some compounds were tested as several samples or in several runs, with calls that do not always agree. Calls of active or inactive are those of the source. Where a call stands in place of a potency, no number is given. Unless noted, the call rests on the fitted dose curve; in most records, active means well fitted curve in the direction sought with a large enough effect in the repeat runs; inconclusive means weak or mixed curves; inactive means no such curve, though single readings can be large; an effect the other way counts as inactive or inconclusive.
# What was measured:
# [1] = qHTS assay for small molecule agonists of the p53 signaling pathway (AID 651631; calls by dose curve; further: nearly all actives have a fitted effect of over 15% in size; further: potency means the concentration at half of the fitted maximal effect)
# Outline: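 Agonist mode screen using a stably integrated beta-lactamase gene under p53 response elements in HCT-116 cells. Compound exposure lasts 16 h at 37 °C; fluorescence intensity is measured following 2 h FRET substrate loading.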
# [2] = qHTS assay for small molecule agonists of the p53 signaling pathway - cell viability (AID 651633; calls by dose curve; further: nearly all actives have a fitted effect of over 30% in size; further: potency means the concentration at half of the fitted maximal effect)
# Outline: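 p53RE-bla cells were treated with compound for 16 hours at 37 C. Cytotoxicity was then measured as CellTiter-Glo luminescence after 30 min at room temperature.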
# [3] = qHTS assay for small molecule disruptors of the mitochondrial membrane potential - cell viability (AID 720634; calls by dose curve;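 further: human HepG2 liver cancer cells; series mostly up to about 83 µM; nearly all actives have a fitted effect of over 20% in size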)
# Outline: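 Same-well counter-screen: following the MMP dye addition, CellTiter-Glo was added to 1 hr compound-treated HepG2 cells and luminescence read after 30 min at room temperature.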
# [4] = qHTS assay to test for compound auto fluorescence at 460 nm (blue) in HEK293 cells (AID 720678)
# Outline: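 After cell attachment (4-5 hr, 37C), compounds were pinned onto HEK293 monolayers in 10% dialyzed FBS medium. The blue channel (405/460 nm) was read following overnight culture. Equivalency was calculated against triamterene.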
# [5] = qHTS assay to test for compound auto fluorescence at 590 nm (red) in HEK293 cell free culture (AID 720683)
# Outline: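 Cell-free wells of DMEM with 10% FBS received compound, and intrinsic fluorescence was read at excitation/emission 540/590 nm. Values expressed as equivalence to Rose Bengal sodium.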
# [6] = molecular target: Glucocorticoid receptor (Homo sapiens) (UniProt P04150); test: qHTS assay to identify small molecule agonists of the glucocorticoid receptor (GR) signaling pathway (AID 720691; active means well fitted activation curve with a large enough effect in the signal ratio in the repeat runs, not every such curve was filed as active; inconclusive means weak or mixed curves, or effect the other way; inactive means no such curve, though single readings can be large or run the other way; the % refers to the signal ratio)
# Glucocorticoid receptor (Homo sapiens), sequence (P04150 whole entry, looked up): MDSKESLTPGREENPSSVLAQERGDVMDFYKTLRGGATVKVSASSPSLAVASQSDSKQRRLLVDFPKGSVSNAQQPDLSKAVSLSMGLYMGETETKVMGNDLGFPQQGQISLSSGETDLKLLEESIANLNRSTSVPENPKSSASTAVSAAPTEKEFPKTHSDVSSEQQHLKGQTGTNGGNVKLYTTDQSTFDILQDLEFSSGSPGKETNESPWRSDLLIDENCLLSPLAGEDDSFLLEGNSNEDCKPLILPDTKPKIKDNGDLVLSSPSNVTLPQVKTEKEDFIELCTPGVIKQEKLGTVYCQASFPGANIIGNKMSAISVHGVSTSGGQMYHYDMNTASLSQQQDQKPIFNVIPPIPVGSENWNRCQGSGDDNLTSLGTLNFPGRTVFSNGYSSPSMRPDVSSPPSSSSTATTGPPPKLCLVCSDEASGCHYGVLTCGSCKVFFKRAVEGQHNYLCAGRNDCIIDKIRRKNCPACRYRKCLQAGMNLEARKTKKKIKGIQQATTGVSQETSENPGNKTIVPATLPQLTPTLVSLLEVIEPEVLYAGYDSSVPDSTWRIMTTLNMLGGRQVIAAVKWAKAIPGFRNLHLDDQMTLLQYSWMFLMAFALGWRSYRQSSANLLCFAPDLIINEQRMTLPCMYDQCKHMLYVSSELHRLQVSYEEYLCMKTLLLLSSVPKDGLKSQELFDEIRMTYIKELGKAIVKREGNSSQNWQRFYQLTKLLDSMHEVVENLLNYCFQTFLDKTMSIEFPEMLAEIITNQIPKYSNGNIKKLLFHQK
# Outline: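 A HeLa cervical cancer line expressing GR and a glucocorticoid response element-driven beta-lactamase gene is treated with compounds for 18 h; LiveBLAzer B/G FRET substrate is then applied and fluorescence read.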
# [7] = qHTS assay to identify small molecule antagonists of the glucocorticoid receptor (GR) signaling pathway - cell viability counter screen (AID 720693); further: nearly all actives have a fitted effect of over 55% in size; further: potency means the concentration at half of the fitted maximal effect
# [8] = qHTS assay to identify small molecule antagonists of the androgen receptor (AR) signaling pathway - cell viability counter screen (AID 743033; further: nearly all actives have a fitted effect of over 45% in size)
# [9] = molecular target: Estrogen receptor (Homo sapiens) (UniProt P03372); test: qHTS assay to identify small molecule antagonists of the estrogen receptor alpha (ER-alpha) signaling pathway (AID 743069; active means well fitted curve in the direction sought with a large enough effect in the signal ratio in the repeat runs, not every such curve was filed as active; inconclusive means weak or mixed curves, or effect the other way; inactive means no such curve, though single readings can be large or run the other way; the % refers to the signal ratio)
# Estrogen receptor (Homo sapiens), sequence (P03372 whole entry, looked up): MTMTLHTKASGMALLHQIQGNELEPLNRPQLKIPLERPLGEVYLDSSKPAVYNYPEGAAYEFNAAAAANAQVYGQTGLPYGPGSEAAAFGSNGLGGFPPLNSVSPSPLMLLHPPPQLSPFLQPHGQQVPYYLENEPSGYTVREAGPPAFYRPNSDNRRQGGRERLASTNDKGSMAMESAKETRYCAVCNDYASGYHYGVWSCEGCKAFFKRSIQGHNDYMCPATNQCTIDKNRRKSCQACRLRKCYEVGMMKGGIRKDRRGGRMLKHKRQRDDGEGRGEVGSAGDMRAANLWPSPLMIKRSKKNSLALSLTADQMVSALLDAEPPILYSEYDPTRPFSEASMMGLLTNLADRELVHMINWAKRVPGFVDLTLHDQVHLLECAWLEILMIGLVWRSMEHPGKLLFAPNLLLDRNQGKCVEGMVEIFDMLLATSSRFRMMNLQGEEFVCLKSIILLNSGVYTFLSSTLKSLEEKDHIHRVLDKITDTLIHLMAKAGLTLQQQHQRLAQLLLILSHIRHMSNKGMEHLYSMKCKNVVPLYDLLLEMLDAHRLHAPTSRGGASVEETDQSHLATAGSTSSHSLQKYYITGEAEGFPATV
# Outline: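 Beta-lactamase FRET fluorescence is read after 2 hr at room temperature with LiveBLAzer B/G substrate. Before that, ER-alpha-bla HEK293 cells sit 4 hr after plating, then receive compound plus 17beta-estradiol and incubate 18 hr at 37C.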
# [10] = molecular target: Estrogen receptor (Homo sapiens) (UniProt P03372); test: qHTS assay to identify small molecule agonists of the estrogen receptor alpha (ER-alpha) signaling pathway (AID 743075; calls by dose curve;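 further: HEK293 GripTite cells with ER-alpha and UAS-driven beta-lactamase reporter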; further: potency means the concentration at half of the fitted maximal effect)
# [11] = molecular target: Estrogen receptor (Homo sapiens) (UniProt P03372); test: qHTS assay to identify small molecule agonists of the estrogen receptor alpha (ER-alpha) signaling pathway using the BG1 cell line (AID 743079); further: nearly all actives have a fitted effect of over 20% in size; further: potency means the concentration at half of the fitted maximal effect
# [12] = qHTS assay to identify small molecule antagonists of the estrogen receptor alpha (ER-alpha) signaling pathway using the BG1 cell line (AID 743080; calls by dose curve;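 further: BG1 cells stimulated with 17beta-estradiol alongside compound; series mostly up to about 70 µM; nearly all actives have a fitted effect of over 25% in size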)
# Outline: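 Seeding, 24 h rest, compound transfer from DMSO, 17beta-estradiol addition, 21.5 h incubation, CellTiter-Fluor (30 min, 37 C), then ONE-Glo (30 min, room temperature): this sequence was run on BG1-Luc-4E2 reporter cells.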
# [13] = qHTS assay to identify small molecule phospholipidosis (PLD) inducers (AID 1259344; active means well fitted curve in the direction sought with a large enough effect; inconclusive means small, poorly fitted or top-dose-only effect, or another doubt; inactive means no such curve, though single readings can be large; an effect the other way counts as inactive or inconclusive)
# Outline: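 Read-out is LipidTOX Red fluorescence (ex 595/em 615) imaged in HepG2 cells after 24 h compound exposure at 37 C, with Hoechst nuclear counterstain (ex 352/em 461) allowing per-cell normalisation.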
# [14] = qHTS assay for small molecule disruptors of the mitochondrial membrane potential (AID 720635); further: potency means the concentration at half of the fitted maximal effect
# Outline: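 HepG2 cells exposed to compound 1 hr at 37C, then Mito-MPS dye 30 min. Ratio read of aggregate (540/590 nm) versus monomer (490/535 nm) fluorescence.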
# [15] = qHTS assay to test for compound auto fluorescence at 590 nm (red) in HepG2 cells (AID 720674)
# Outline: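 Fluorescence at 590 nm emission following 540 nm excitation was recorded from HepG2 wells one hour after compound transfer, with DMSO-only wells as vehicle and Rose Bengal sodium equivalency as the scale.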
# [16] = qHTS assay to identify small molecule antagonists of the androgen receptor (AR) signaling pathway using the MDA cell line - cell viability counter screen (AID 743041; further: nearly all actives have a fitted effect of over 45% in size; further: potency means the concentration at half of the fitted maximal effect)
# Outline: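 Cytotoxicity counter screen: MDA-kb2 AR-luc cells, compound + R1881, 16 h, 37C, 0% CO2; CellTiter-Fluor added at 15.5 h, fluorescence read after 30 min.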
# [17] = qHTS assay to identify small molecule antagonists of the estrogen receptor alpha (ER-alpha) signaling pathway using the BG1 cell line - cell viability counter screen (AID 743081);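 further: compound given together with 17beta-estradiol as the ER stimulus; series mostly up to about 70 µM; nearly all actives have a fitted effect of over 45% in size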
# [18] = molecular target: Peroxisome proliferator-activated receptor gamma (Homo sapiens) (UniProt P37231); test: qHTS assay to identify small molecule agonists of the peroxisome proliferator-activated receptor gamma (PPARg) signaling pathway (AID 743094; active means well fitted activation curve with a large enough effect in the signal ratio in the repeat runs, not every such curve was filed as active; inconclusive means weak or mixed curves, or effect the other way; inactive means no such curve, though single readings can be large or run the other way; the % refers to the signal ratio)
# Peroxisome proliferator-activated receptor gamma (Homo sapiens), sequence (P37231 whole entry, looked up): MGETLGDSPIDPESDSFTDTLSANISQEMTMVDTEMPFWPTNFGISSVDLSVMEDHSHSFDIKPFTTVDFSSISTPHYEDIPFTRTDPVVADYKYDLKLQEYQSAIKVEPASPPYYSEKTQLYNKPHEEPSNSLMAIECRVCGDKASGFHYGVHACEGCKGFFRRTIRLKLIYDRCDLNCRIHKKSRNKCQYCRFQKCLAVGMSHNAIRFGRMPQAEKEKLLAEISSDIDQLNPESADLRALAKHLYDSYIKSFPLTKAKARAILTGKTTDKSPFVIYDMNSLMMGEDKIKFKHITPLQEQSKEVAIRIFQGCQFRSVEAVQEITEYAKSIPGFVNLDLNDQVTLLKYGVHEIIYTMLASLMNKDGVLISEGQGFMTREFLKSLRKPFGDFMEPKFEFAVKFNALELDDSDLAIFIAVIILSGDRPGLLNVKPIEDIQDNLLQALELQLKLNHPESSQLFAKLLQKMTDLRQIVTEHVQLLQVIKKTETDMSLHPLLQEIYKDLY
# Outline: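 Cell-based bla reporter, HEK293H background, PPARg-driven UAS. Pre-incubation 5 h, 37C, 5% CO2. Compound 17 h, 37C. Substrate 1 h RT; fluorescence.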
# [19] = qHTS assay for identifying genotoxic compounds that show differential cytotoxicity against isogenic chicken DT40 cell lines with known DNA damage response pathways - wild type cell line (AID 743012); further: nearly all actives have a fitted effect of over 60% in size; further: potency means the concentration at half of the fitted maximal effect
# Outline: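 300 wt DT40 cells/well; cpd (DMSO) pintool-transferred after ~0.5 h at 37 C/5% CO2; 40 h incubation; CellTiter-Glo added, 30 min RT; luminescence read.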
# [20] = qHTS assay for identifying genotoxic compounds that show differential cytotoxicity against isogenic chicken DT40 cell lines with known DNA damage response pathways - Rev3 mutant cell line (AID 743014); further: nearly all actives have a fitted effect of over 55% in size; further: potency means the concentration at half of the fitted maximal effect
compound,measurement,setting,value
CC1(C)C(C=C(Cl)Cl)C1C(=O)OCc1cccc(Oc2ccccc2)c1 (stereo not given),Potency,[1],inactive
COc1cc(C[C@H](C)N)c(OC)cc1C,Potency,[2],inactive
same,Potency,[3],inactive
same,Potency,[4],inactive
same,outcome,[5],inactive
same,Potency,[6],inactive
same,Potency,[7],inactive
same,Potency,[8],inactive
same,Potency,[9],inactive
same,Potency,[10],inactive
same,Potency,[11],inactive
same,Potency,[12],inactive
same,Potency,[13],inactive
CN1CC[C@@]23CCCC[C@@H]2[C@@H]1Cc1ccc(O)cc13,Potency,[2],inactive
same,Potency,[3],inactive
same,Potency,[14],inactive
same,outcome,[15],inactive
same,Potency,[4],inactive
same,outcome,[5],inactive
same,Potency,[16],inactive
same,Potency,[9],inactive
same,Potency,[10],inactive
same,Potency,[12],inactive
same,Potency,[17],inactive
same,Potency,[18],inactive
same,Potency,[13],inactive
O=P1(N(CCCl)CCCl)NC(OO)CCO1 (stereo not given),Potency,[2],inactive
same,Potency,[3],inactive
same,Potency,[14],inactive
same,outcome,[5],inactive
same,Potency,[6],inactive
same,Potency,[19],inactive
same,Potency,[20],13.3 µM (active)
same,Potency,[8],inactive
same,Potency,[16],inactive
same,Potency,[9],inactive
same,Potency,[10],inactive
same,Potency,[11],inactive
same,Potency,[12],inactive
same,Potency,[17],inactive
same,Potency,[18],inactive
same,Potency,[13],inactive
CC(=O)OC1CN2CCC1CC2 (stereo not given),Potency,[1],inactive
same,Potency,[2],inactive
same,Potency,[3],inactive
same,Potency,[4],inactive
same,outcome,[5],inactive
same,Potency,[6],inactive
same,Potency,[7],inactive
same,Potency,[20],inactive
same,Potency,[8],inactive
same,Potency,[16],inactive
same,Potency,[9],inactive
same,Potency,[10],inactive
same,Potency,[11],inactive
same,Potency,[12],inactive
same,Potency,[17],inactive
same,Potency,[18],inactive
C[C@@H](N)C(=O)c1ccccc1,Potency,[2],inactive
same,Potency,[3],inactive
same,Potency,[14],inactive
same,outcome,[15],inactive
same,Potency,[4],inactive
same,outcome,[5],inactive
same,Potency,[6],inactive
same,Potency,[7],inactive
same,Potency,[19],inactive
same,Potency,[20],inactive
same,Potency,[8],inactive
same,Potency,[10],inactive
same,Potency,[11],inactive
same,Potency,[12],inactive
same,Potency,[17],inactive
same,Potency,[18],inactive
same,Potency,[13],inactive
Cc1ccccc1-n1c(C)nc2ccccc2c1=O,Potency,[1],inactive
same,Potency,[2],inactive
same,Potency,[3],inactive
same,Potency,[14],inactive
same,outcome,[15],inactive
same,Potency,[4],inactive
same,outcome,[5],inactive
same,Potency,[6],inactive
same,Potency,[7],inactive
same,Potency,[19],42.8 µM (active)
same,Potency,[20],53.9 µM (active)
same,Potency,[8],inactive
same,Potency,[16],inactive
same,Potency,[9],inactive
same,Potency,[10],inactive
same,Potency,[11],inactive and 53.9 µM (active)
same,Potency,[12],inactive
same,Potency,[17],inactive
same,Potency,[18],inactive
CCCSc1cc(OC)c(CCN)cc1OC,Potency,[1],32.5 µM (active)
same,Potency,[2],inactive
same,Potency,[3],inactive
same,outcome,[15],inactive
same,Potency,[4],inactive
same,outcome,[5],inactive
same,Potency,[6],inactive
same,Potency,[7],inactive
same,Potency,[8],inactive
same,Potency,[9],inactive
same,Potency,[10],inactive
same,Potency,[12],inactive
same,Potency,[18],inactive
same,Potency,[13],inactive
C1CN(P2(N3CC3)=NP(N3CC3)(N3CC3)=NP(N3CC3)(N3CC3)=N2)CCO1 (stereo not given),Potency,[14],inactive
same,outcome,[15],inactive
same,Potency,[4],inactive
same,outcome,[5],inactive
same,Potency,[7],inactive
same,Potency,[19],3.76 µM (active)
same,Potency,[20],0.168 µM (active)
same,Potency,[8],inactive
same,Potency,[9],inactive
same,Potency,[10],inactive
same,Potency,[11],inactive
same,Potency,[12],inactive
same,Potency,[17],inactive
same,PLD induction,[13],0.928% [at 7.66 µM] (inactive)
COC(=O)[C@]12CCC(C)(C)C[C@H]1[C@H]1C(=O)C=C3[C@@]4(C)C=C(C#N)C(=O)C(C)(C)[C@@H]4CC[C@@]3(C)[C@]1(C)CC2,Potency,[2],1.33 µM (active)
same,Potency,[3],inactive
same,Potency,[14],3.76 µM (active)
same,outcome,[15],inactive
same,Potency,[4],inactive
same,Potency,[7],1.07 µM (active)
same,Potency,[16],6.68 µM (active)
same,Potency,[10],3.01 µM [inconclusive] (active)
same,Potency,[13],inactive
CC(=O)OO,Potency,[1],inactive
same,Potency,[2],inactive
same,Potency,[3],inactive
same,Potency,[14],inactive
same,outcome,[15],inactive
same,Potency,[7],inactive
same,Potency,[19],inactive
same,Potency,[8],inactive
same,Potency,[16],inactive
same,Potency,[9],inactive
same,Potency,[10],inactive
same,Potency,[11],inactive
same,Potency,[12],inactive
same,Potency,[17],inactive
same,Potency,[18],inactive
C[C@@H]1[C@H](O)[C@@H](C)/C=C/C=C/CC/C=C/C=C/C=C/C=C/[C@H](O[C@H]2O[C@@H](C)[C@H](O)[C@@H](N)[C@H]2O)CC2O[C@](O)(C[C@@H](O)[C@H](O)CC[C@@H](O)C[C@@H](O)C[C@@H](O)CC(=O)O[C@H]1C)C[C@H](O)[C@H]2C(=O)O,Potency,[2],inactive
same,outcome,[15],inactive
same,Potency,[4],inactive
same,outcome,[5],inactive
same,Potency,[7],inactive
same,Potency,[19],inactive
same,Potency,[20],inactive
same,Potency,[8],inactive
same,Potency,[16],inactive
same,Potency,[9],inactive
same,Potency,[10],inactive
same,Potency,[11],inactive
same,Potency,[12],inactive
same,Potency,[18],inactive
same,Potency,[13],inactive
CNC(=O)Oc1ccc2c(c1)[C@]1(C)CCN(C)[C@@H]1N2C,Potency,[1],inactive
O=C1C[C@@H]2OCC=C3CN4CC[C@]56c7ccccc7N1[C@H]5[C@H]2[C@H]3C[C@H]46 (tested in a mixture with another compound),Potency,[1],inactive
same,Potency,[3],inactive
same,Potency,[14],inactive
same,outcome,[15],inactive
same,Potency,[4],inactive
same,Potency,[7],inactive
same,Potency,[19],inactive
same,Potency,[20],inactive
same,Potency,[8],inactive
same,Potency,[17],inactive
same,Potency,[13],inactive
CCCCNC(C)(C)[P+](=O)O,Potency,[2],inactive
same,Potency,[3],inactive
same,Potency,[14],inactive
same,outcome,[15],inactive
same,Potency,[7],inactive
same,Potency,[20],inactive
same,Potency,[16],inactive
same,Potency,[9],inactive
same,Potency,[10],inactive
same,Potency,[11],inactive
same,Potency,[12],inactive
same,Potency,[13],inactive
CC(C)=CCN1CC[C@]2(C)c3cc(O)ccc3C[C@H]1[C@H]2C,Potency,[1],inactive
same,Potency,[3],inactive
same,Potency,[14],inactive
same,outcome,[15],inactive
same,Potency,[4],inactive
same,Potency,[7],inactive
same,Potency,[19],24.3 µM (active)
same,Potency,[20],27.3 µM (active)
same,Potency,[8],inactive
same,Potency,[9],inactive
same,Potency,[10],inactive
same,Potency,[11],30.6 µM (active)
same,Potency,[12],inactive
same,Potency,[17],inactive
same,Potency,[18],inactive
same,PLD induction,[13],-0.374% [at 3.15 µM] (inactive)
C[C@@H]1[C@H]2Cc3ccc(O)cc3[C@]1(C)CCN2C,Potency,[2],inactive
same,Potency,[3],inactive
same,Potency,[14],inactive
same,outcome,[5],inactive
same,Potency,[6],inactive
same,Potency,[7],inactive
same,Potency,[19],89.3 µM (active)
same,Potency,[17],inactive
same,Potency,[13],inactive

# — PubChem BioAssay (Tox21)
